The source made the active and inactive calls. Calls follow the shape of the dose curve; as a rule, active = well fitted curve in the direction sought with a large enough effect in the repeat runs; inconclusive = weak or mixed curves; inactive = flat fitted curve, though single readings scatter. Positions of bridges follow the written chain, without caps; N, C: chain ends. Non-standard residues stand in square brackets, D forms with d. Residues, ends and D or L forms follow the SMILES beside them. ξ: configuration not given here. *: point of attachment. d(aThr) = C[C@@H](O)[C@@H](N)C(=O)O; ξThr(3R) = C[C@@H](O)C(N)C(=O)O; X3 = CC[C@@H](C)CCCCC(=O)*; dDab = NCC[C@@H](N)C(=O)O
Assay: qHTS assay to test for compound auto fluorescence at 535 nm (green) in HepG2 cells (AID 720675)
Conditions: green autofluorescence 485/535 nm, 1 h; series mostly up to 46 µM; fluorescence, % of fluorescein control: at the top concentration
From the text: National Center for Advancing Translational Sciences [NCATS]
NIH Chemical Genomics Center [NCGC]
U.S. Environmental Protection Agency [EPA]
National Institutes of Environmental Health Sciences [NIEHS]
National Toxicology Program [NTP]
U.S. Food and Drug Administration [FDA]
Compound auto fluorescence often interferes with screening of the compound library against various biological targets and signaling pathways. Some of these compounds may have fluorophoric properties. Such properties may interfere with the assay outputs resulting in false positives and/or negatives. To decrease such complications and ensure the compound activities are relevant in terms of biological response, the Tox21 10K compound library was screened for auto fluorescence.
From the fluorophores used as reporter signals in our screening assays, the auto fluorescence equivalencies of compounds against three fluorophores have been evaluated: Triamterene, Fluorescein and Rose Bengal sodium for blue, green and red fluorescence, respectively. The fluorescence intensities were measured using Excitation/Emission wavelengths at 405/460nm, 485/535nm and 540/590nm for blue, green and red labels, respectively. This assay includes the green fluorescence data.
Tox21 Assay Protocol Summary:
2,000 HepG2 cells in 5 uL of culture medium (MEM containing 10% FBS) per well were dispensed into black wall/clear bottom 1536-well plates using a Multidrop Combi Dispenser (ThermoFisher Scientific, Waltham, MA). The assay plates were incubated overnight at 37 C to allow cell attachment to the well bottom, followed by the transfer of 23 nL compound or DMSO vehicle by a pintool work station (Kalypsys , San Diego, CA). After the assay plates were incubated for 1 hr at 37 C and 5% CO2, fluorescence intensities in the assay plates were measured by an Envision (PerkinElmer, Shelton, CT) plate reader using three labels for measuring blue, green and red fluorescence at […] 460, 535 and 590 nm respectively.
% is scaled to controls: 0 for no effect and ±100 for the full control effect; potency is read from the fitted curve at half-maximal effect.

SMILES	fluorescence, % of fluorescein control	Potency
CCC(=O)OCC(=O)[C@@]1(OC(=O)CC)[C@@H](C)C[C@H]2[C@@H]3CCC4=CC(=O)C=C[C@]4(C)[C@@]3(F)[C@@H](O)C[C@@]21C	-0.0096% (inactive)	
CC1(C)S[C@@H]2[C@H](NC(=O)C(C(=O)Oc3ccc4c(c3)CCC4)c3ccccc3)C(=O)N2[C@H]1C(=O)O (stereo not given in full)	-0.0509% (inactive)	
CN[C@@H]1[C@@H](O)[C@@H](O[C@@H]2[C@@H](O)[C@H](OC3OC(CN)=CCC3N)[C@@H](N)C[C@H]2N)OC[C@]1(C)O (stereo not given in full)	0.076% [at 18.6 µM] (inactive)	
Cc1cc(Nc2ccccc2C(=O)O)ccc1Cl	0.0405% (inactive)	
CS(=O)(=O)NC(=O)CCC/C=C\C[C@H]1C(=O)C[C@@H](O)[C@@H]1/C=C/[C@H](O)COc1ccccc1	0.0502% (inactive)	
COc1cc(Br)c(C[N+]2(CCOCCC3CCC4CC3C4(C)C)CCOCC2)cc1OC (stereo not given)	0.133% (inactive)	
CCN(CC)CCOC(=O)c1cccnc1	8.3e-05% (inactive)	
S=C=Nc1ccc(N=C=S)cc1	0.0313% (inactive)	
O=P(O)(O)OC[C@H]1O[C@](O)(COP(=O)(O)O)[C@@H](O)[C@@H]1O	-0.0055% (inactive)	
C[C@@H]1C[C@H]2[C@@H]3CCC4=CC(=O)C=C[C@]4(C)[C@@]3(F)[C@@H](O)C[C@]2(C)[C@@]1(O)C(=O)COC(=O)c1cccc(S(=O)(=O)O)c1	-0.08% (inactive)	
CC(=O)N[C@@H](CC(=O)N[C@@H](CCC(=O)O)C(=O)O)C(=O)O	0.0138% (inactive)	
NC(N)=NCC1COc2ccccc2O1 (stereo not given)	-0.0238% (inactive)	
CC(C)(CO)[C@@H](O)C(=O)NCCC(=O)NCCSSCCNC(=O)CCNC(=O)[C@H](O)C(C)(C)CO	-0.0083% (inactive)	
Cn1cc(NC(=O)c2cc(NC(=O)c3cc(NC=O)cn3C)cn2C)cc1C(=O)NCCC(=N)N	-0.227% (inactive)	
Nc1ccn(C[C@@H](CO)OCP(=O)(O)O)c(=O)n1	-0.0022% (inactive)	
C[C@H]1C[C@@H]2[C@H]([C@@H](O)C[C@@]3(C)[C@H]2CC[C@]3(O)C(=O)COC(=O)CCC(=O)O)[C@@]2(C)C=CC(=O)C=C12	-0.121% (inactive)	
CN1CCN(C2=Nc3ccccc3Cc3ccccc32)CC1	0.0356% (inactive)	
C[C@]12CC[C@@H]3c4ccc(OC(=O)c5ccccc5)cc4CC[C@H]3[C@@H]1CC[C@@H]2O	-0.0374% (inactive)	
CCCCC[C@H](O)/C=C/[C@@H]1[C@H]2C/C(=C/CCCC(=O)O)O[C@H]2C[C@H]1O	0.0433% (inactive)	
O=C(Nc1ccc(/C=C/c2ccc(NC(=O)c3cc(S(=O)(=O)O)c4cccnc4c3O)cc2S(=O)(=O)O)c(S(=O)(=O)O)c1)c1cc(S(=O)(=O)O)c2cccnc2c1O	-0.0072% (inactive)	

SMILES	fluorescence, % of fluorescein control	Potency
C=CCSSSCC=C	-0.0565% (inactive)	
CC(=O)Oc1c(C)cc(OCC(O)CNC(C)C)c(C)c1C (stereo not given)	-0.0193% (inactive)	
O=C(O)CN(CC(=O)O)CC1=CC2C(=CC1=O)Oc1cc(O)c(CN(CC(=O)O)CC(=O)O)cc1C21OC(=O)c2ccccc21 (stereo not given)		10 µM (active)
O=C(O)c1ccc(NC(=O)[C@H](Cc2ccc(O)cc2)NC(=O)c2ccccc2)cc1	-0.0159% (inactive)	
CC(O)CN(C)C (stereo not given)	-0.099% (inactive)	
CCN1C(=O)NC(c2ccccc2)C1=O (stereo not given)	-0.0598% [at 18.6 µM] (inactive)	
CC(=O)O[C@H]1C[C@@H]2CC[C@@H]3[C@H](CC[C@@]4(C)[C@H]3C[C@H](N3CC[N+](C)(C)CC3)[C@@H]4OC(C)=O)[C@@]2(C)C[C@@H]1N1CC[N+](C)(C)CC1	-0.0497% (inactive)	
COc1ccc(C2(C#N)CCC(C(=O)O)CC2)cc1OC1CCCC1 (stereo not given)	-0.0807% (inactive)	
Cc1nc(NS(=O)(=O)c2ccc(N)cc2)nc(C)c1Br	-0.103% (inactive)	
CC(O)[C@@H]1NC(=O)[C@H](CCCCN)NC(=O)[C@@H](Cc2c[nH]c3ccccc23)NC(=O)[C@H](Cc2ccccc2)NC(=O)[C@@H](NC(=O)[C@H](N)Cc2ccccc2)CSSC[C@@H](C(=O)N[C@H](CO)[C@@H](C)O)NC1=O (stereo not given in full)	0.051% (inactive)	
CC(C)(C)NCC(O)CSc1nc(-c2ccc(C(N)=O)s2)cs1 (stereo not given)	-0.138% (inactive)	
CCC(=O)OCC(=O)[C@@]1(OC(=O)CC)[C@H](C)C[C@H]2[C@H]3[C@H]([C@@H](O)C[C@@]21C)[C@@]1(C)C=CC(=O)C=C1C[C@H]3Cl	-0.0344% [at 18.6 µM] (inactive)	
O=P(O)(O)C(Sc1ccc(Cl)cc1)P(=O)(O)O	-0.089% (inactive)	
CC(=O)[C@@]1(O)CC[C@H]2[C@@H]3C=C(Cl)C4=CC(=O)CC[C@]4(C)[C@H]3CC[C@@]21C	-0.064% (inactive)	
CCC(c1ccccc1)c1noc(CCN(CC)CC)n1 (stereo not given)	-0.106% (inactive)	
C=C(NC(=O)C(=C)NC(=O)c1csc(C2=N[C@@H]3c4csc(n4)[C@H]4NC(=O)c5csc(n5)[C@H]([C@](C)(O)[C@@H](C)O)NC(=O)[C@H]5CSC(=N5)C(=CC)NC(=O)C([C@@H](C)O)NC(=O)c5csc(n5)[C@]3(CC2)NC(=O)[C@H](C)NC(=O)C(=C)NC(=O)[C@H](C)NC(=O)C([C@@H](C)CC)NC2C=Cc3c([C@H](C)O)cc(nc3C2O)C(=O)O[C@@H]4C)n1)C(N)=O (stereo not given in full)	0.0021% [at 18.6 µM] (inactive)	
CC[C@@H](C)CCCCC(=O)N[C@H](CCN)C(=O)N[C@@H](C(=O)N[C@H](CCN)C(=O)N[C@@H]1CCNC(=O)C([C@@H](C)O)NC(=O)[C@@H](CCN)NC(=O)[C@@H](CCN)NC(=O)[C@@H](CC(C)C)NC(=O)[C@@H](Cc2ccccc2)NC(=O)[C@@H](CCN)NC1=O)[C@@H](C)O (stereo partly drawn) (X3-[dDab][d(aThr)][dDab][dDab][dDab][dF][dL][dDab][dDab][ξThr(3R)]; lactam 4-C)	0.0026% (inactive)	
C[C@H](O)[C@H](O)[C@H]1CNc2nc(N)[nH]c(=O)c2N1	-0.005% (inactive)	
Clc1ccc(COC(Cn2ccnc2)c2ccc(Cl)cc2Cl)c(Cl)c1 (stereo not given)	-0.058% [at 18.6 µM] (inactive)	
CC(O)[C@@H]1NC(=O)[C@H](Cc2ccccc2)NC(=O)[C@H](C(C)O)NC(=O)[C@H](CCCCN)NC(=O)[C@H](Cc2c[nH]c3ccccc23)NC(=O)[C@H](Cc2ccccc2)NC(=O)[C@H](Cc2ccccc2)NC(=O)[C@H](CC(N)=O)NC(=O)[C@H](CCCCN)NC(=O)[C@@H](NC(=O)CNC(=O)[C@H](C)N)CSSC[C@@H](C(=O)O)NC(=O)[C@H](CO)NC1=O (stereo not given in full)	-0.0829% (inactive)	

Reference: PubChem BioAssay (Tox21)
